From PubChem BioAssay
MITF inh = human MITF inhibition, primary screen | O75030 | AlphaScreen MITF homodimerization, bead proximity signal | inhibition, % at 2.6 µM | actives 0.91% (n = 650,000); in the data active = inhibition above about 50%;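 also: 0% = vehicle wells with protein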
TEAD-YAP block = TEAD-YAP interaction inhibition | inhibition, % at 9.12 µM | HEK-TIYL cells, TEAD-Gal4/YAP UAS-luciferase luminescence | AID 1259422 | actives 1.4% (n = 640,000); in the data active = inhibition above about 32%;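 also: 0% = median of test compound wells and 100% = reference inhibitor wells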
FBW7 activator = human FBW7 E3 ligase activation, primary screen; AlphaScreen FBW7–phospho-cyclin E peptide binding, activator screen; normalized activity (activation), % at 26.1 µM; actives 0.13% (n = 650,000); Q969H0; in the data active = normalized activity above about 1.9%;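 also: purified mutant Fbw7 with reduced substrate affinity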
GPR151 activ = human GPR151 activation; PathHunter beta-arrestin GPR151 cells, luminescence; actives 1% (n = 650,000); AID 1508602; Q8TDV0; activation, % at 11.2 µM; in the data active = activation above about 4.9%;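 also: 0% = median of compound wells and 100% = cells with positive control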
Target sequence (Q8TDV0 whole entry, looked up): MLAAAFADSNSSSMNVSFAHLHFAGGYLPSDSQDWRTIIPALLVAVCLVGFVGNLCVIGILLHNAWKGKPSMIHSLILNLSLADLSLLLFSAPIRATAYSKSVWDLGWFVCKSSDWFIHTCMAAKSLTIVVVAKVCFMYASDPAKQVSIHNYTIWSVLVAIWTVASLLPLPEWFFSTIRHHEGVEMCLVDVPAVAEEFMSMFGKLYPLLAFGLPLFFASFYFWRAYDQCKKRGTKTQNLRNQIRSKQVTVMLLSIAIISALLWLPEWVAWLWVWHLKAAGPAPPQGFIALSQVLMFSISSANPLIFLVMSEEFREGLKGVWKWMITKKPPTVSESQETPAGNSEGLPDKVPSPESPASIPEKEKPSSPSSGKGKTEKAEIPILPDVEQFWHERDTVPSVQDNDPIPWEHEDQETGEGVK
GPR151 conf act = human GPR151 activation, confirmation screen | GPR151 PathHunter beta-arrestin cells, luminescence, 90 min; % of EA-reagent control over plate median | AID 1508609 | 6,700 tested, under 10 active | shares compounds with GPR151 activ | activation, % at 11.2 µM;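 active = mean percent activation across replicates above the confirmation screen cutoff of 4.91%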
GPR119 counter = activates human GPR119 in a GPR151 counter-screen; GPR119 PathHunter beta-arrestin cells, luminescence, 90 min; 0 = compound-well median, 100 = enzyme-acceptor control; AID 1508611; activation, % at 11.2 µM; shares compounds with GPR151 activ; actives 0.3% (n = 6,700);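 active = mean percent activation in the counterscreen above 29.09%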;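 also: counterscreen on off-target GPR119 to flag nonselective hits from the GPR151 activator screen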
An asterisk follows results filed as active; / = no result shown; ! = repeats disagree. This is a sample that favours compounds with a hit; in the whole collection about 3.5% have one here.

SMILES	MITF inh	TEAD-YAP block	FBW7 activator	GPR151 activ	GPR151 conf act	GPR119 counter
COc1ccc(-c2nc3c(c4c2C[C@H](c2ccccc2)OC4)CN(C(=O)NCc2ccco2)CC3)c(C)c1	9.9	/	-0.1	5.9*	0.1	-2.2
Cc1cc(Cl)n(-c2ccc([N+](=O)[O-])cc2)n1	4.5	6.6	-0.2	-1.0	/	/
COc1ccc(N2C(=O)CC(Sc3ccccc3C(=O)O)C2=O)cc1 (stereo not given)	6.4	11.8	-0.1	0.9	/	/
CC(C)c1ccc(NC(=O)CSc2ccc([N+](=O)[O-])cn2)cc1	-3.8	2.0	0.0	0.7	/	/
CC(C)COc1ccc(C(=O)Nc2sc3c(c2C(=O)O)CC(C)(C)OC3)cc1	4.8	20.4	0.1	0.7	/	/
COc1ccc(Cn2c(=O)[nH]c3c(C(N)=O)nc(-c4ccc(C)c(C)c4)nc32)cc1	1.1	-11.2	0.6	5.0*	0.8	7.5
Cc1cc(OCCCCN2CC(C)OC(C)C2)ccc1[N+](=O)[O-] (stereo not given)	39.7	11.9	-0.3	1.5	/	/
CCOC(=O)N1CCC(N(CCOC)C(=S)Nc2cccc(OC)c2)CC1	-1.2	-14.0	-0.2	8.6*	-1.2	-10.8
O=C(N/N=C\c1c(O)ccc2ccccc12)c1cncc(Br)c1	-1.2	9.1	-0.6	-0.6	/	/
COc1ccc(CN2CCCC(C(=O)NN)C2)cc1 (stereo not given)	36.1	0.3	-0.3	-0.8	/	/
O=P(O)(O)OC1[C@@H](OP(=O)(O)O)[C@@H](O)C(O)[C@H](O)[C@H]1OP(=O)(O)O (stereo not given in full)	-7.3	/	/	-1.8	/	/
Cn1c(C(=O)Nc2ccc(Oc3ccccc3)cc2)cc2c(=O)n3ccccc3nc21	4.4	-3.5	0.2	5.9*	-0.2	4.8
Fc1ccc(CNc2ccc3ncc(-c4ccc5c(c4)OCO5)n3n2)cc1	11.5	22.6	0.0	8.4*	0.4	4.2
Cc1sc2nc(Cn3cnc4ccccc4c3=O)[nH]c(=O)c2c1C	2.3	7.6	-0.1	-2.7	/	/
O=C(O)/C=C/c1cc2c(cc1[N+](=O)[O-])OCO2	14.5	0.6	0.4	-0.4	/	/
O=C(O)c1nn2c(c1Br)NC(c1ccccc1)CC2C(F)(F)F (stereo not given)	0.0	-3.8	0.0	7.2*	-0.4	11.1
Cc1cc(NC(=O)CSc2nc3ccsc3c(=O)n2CCC(=O)O)n[nH]1	10.6	11.6	-0.2	0.4	/	/
COc1cc(OC)cc(C(=O)c2c(N)sc3c2CCCC3)c1	-11.5	2.9	0.3	-0.2	/	/
CN=C(C)c1c(O)c2ccccc2oc1=O	-21.7	9.2	0.2	-0.2	/	/
Cc1cc(C)nc(-c2cccc3c2OC(CNC(=O)CCc2ccco2)C3)n1 (stereo not given)	3.0	-3.6	0.0	0.1	/	/
COc1ccc(C)cc1N(CC(N)=O)S(C)(=O)=O	-2.6	1.6	0.2	7.7*	-0.3	-0.8
CCOC(=O)C1CCCN1S(=O)(=O)c1ccccc1 (stereo not given)	4.0	0.1	-0.1	0.9	/	/
Cc1ccc(N2NC3(CCCCCC3)NC2=S)cc1	7.5	-2.8	0.1	0.2	/	/
COc1cc(CNc2ncn[nH]2)ccc1OCc1cccc(C)c1	-11.2	-28.6	-0.1	5.1*	-0.7	-5.9
COCCn1c(=S)[nH]c2cc(C(=O)NC(C)C)ccc2c1=O	4.9	-4.3	-0.1	1.7	/	/
SMILES	MITF inh	TEAD-YAP block	FBW7 activator	GPR151 activ	GPR151 conf act	GPR119 counter
Cc1cc(NCc2ccccc2)nc(NCCN2CCOCC2)n1	-1.3	-4.4	0.2	6.0*	0.6	-9.6
CC1=NN(C(=O)c2csc(C)c2)C(O)(C(F)F)C1 (stereo not given)	1.0	3.2	0.0	1.0	/	/
CC(NC(=O)c1ccc2c(c1)OCO2)C1CCCO1 (stereo not given)	3.8	-13.9	-0.2	5.5*	0.9	12.7
Cc1ccc(NC(=O)CCC(=O)N/N=C/c2ccccc2Cl)cc1	9.5	11.2	0.0	-0.1	/	/
CN1C(=O)[C@H]2CN(C(=O)c3ccccc3)CCN2C(=O)[C@@H]1Cc1ccccc1	8.9	-10.9	-0.1	5.3*	0.4	12.0
O=C(O)c1ccc(NC(=O)C2CC(=O)N(Cc3ccc4c(c3)OCO4)C(=Nc3cccc(C(F)(F)F)c3)S2)cc1 (stereo not given)	-0.2	15.3	0.0	0.8	/	/
COc1ccc(C(C)=O)cc1CSc1nc(NCCc2ccccc2)c2ccccc2n1	2.9	-2.5	-0.2	-0.3	/	/
O=S(=O)(CCN1CCc2nc(-c3cccnc3)nc(N3CCCC3)c2C1)c1ccccc1	5.1	10.6	0.2	8.4*	-0.6	-15.9
CSc1ccccc1C(=O)N(C)Cc1ccccc1	2.8	-10.2	0.6	5.8*	0.2	9.2
Cc1nc(C(C)(C)O)n(-c2ccc([N+](=O)[O-])cc2)n1	23.1	0.1	1.5	-1.1	/	/
O=C(Nc1c2c(nn1-c1ccc(Cl)cc1)CSC2)c1ccc(Cl)cc1	8.4	-15.0	0.1	7.7*	-1.2	-12.8
COc1cccc(CC(=O)N2CCc3nc(-c4ccccc4)c4c(c3C2)CO[C@@H](C)C4)c1	2.0	/	0.0	6.8*	0.0	-5.0
O=C(CSc1nnnn1C1CCCC1)N1CCOCC1	-6.5	-28.3	-0.3	-0.2	/	/
COc1cc(OC)c(OC)cc1CN1CCSCC1	40.4	-5.1	-0.1	0.3	/	/
COc1ccc(OC)c2[nH]c(=O)c(CCNC(=O)/C=C\c3ccccc3)cc12	18.4	2.9	0.1	0.7	/	/
COc1ccc(OC(C)C(=O)Nc2cc(Cl)ccc2C)cc1 (stereo not given)	6.4	15.2	1.2	9.3*	-0.8	-4.2
CS(=O)(=O)c1cccc(S(=O)(=O)N2CCC(C(=O)O)CC2)c1	1.8	-2.4	-0.2	-1.2	/	/
O=C(Cc1ccccc1)NCC(=O)OCc1ccccc1	-2.3	7.0	0.0	6.3*	0.1	-3.0
Cc1cc(NCc2ccccc2)nc(-c2ccccc2)n1	0.3	-19.2	0.3	5.2*	-0.3	-10.0
O=C(c1ccco1)N1CCN(C(=O)c2ccco2)CC1	-2.0	-4.3	0.0	-0.1	/	/
COc1ccccc1N(CC(=O)N(C)C)S(C)(=O)=O	16.1	8.2	0.1	6.1*	1.3	17.4
CCc1ccc(C2=CC(c3cccc(F)c3)n3nnnc3N2)cc1 (stereo not given)	5.5	4.0	0.0	0.0	/	/
Cc1ccccc1-n1c(O)c(C=NCCCC(C)C)c(=O)[nH]c1=O	-2.7	10.1	0.2	8.5*	0.3	13.2
CCOc1ccc2nc(Nc3nccc(C)n3)nc(C)c2c1	1.2	-23.0	0.3	9.0*	0.2	5.1
N#Cc1ccc(OCC(=O)N2C(=O)c3ccccc3S2(=O)=O)cc1	1.3	9.2	-0.1	-0.4	/	/
